These results are taken from PubChem BioAssay (EPA / NIEHS).

Records with an inconclusive call do not appear. Active and inactive are the calls of the source. How the source made its calls: active means hit-call score of the fitted dose curve at least 0.9, where 1 is the maximum; inconclusive means response in the unintended direction; inactive means score below 0.9.

The nature of assay [1]: ATG_GAL4_TRANS: Attagene TRANS-FACTORIAL HepG2 Assay for GAL4 (Internal Marker) (AID 2282976). Particulars: HepG2 Attagene TRANS GAL4 internal marker reporter. The gist of the method:
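Liver HepG2 line bearing multiplexed GAL4-UAS reporter constructs; 24 h chemical treatment. Transcripts were quantified as fluorescent fragments on capillary electrophoresis after RT-PCR and HpaI cut, with activity fitted upward from DMSO.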

Assay [2] has as its target Glucocorticoid receptor (Homo sapiens) (UniProt P04150). Briefly: ATG_GR_TRANS: Attagene TRANS-FACTORIAL HepG2 Assay for human Glucocorticoid Receptor (GR) (AID 2282978).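 Further: activators score as hits since higher reporter transcript over DMSO is fitted.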 Particulars: HepG2 Attagene TRANS GR reporter, mRNA transcription. The gist of the method: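 After 24 h incubation with test chemical, transfected HepG2 cells were lysed for RNA; reporter cDNA was amplified, FAM-labelled, HpaI-digested and sized on a capillary analyser. Signal gain relative to DMSO was scored.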

Assay [3] has as its target Bile acid receptor (Homo sapiens) (UniProt Q96RI1). Description: ATG_FXR_TRANS: Attagene TRANS-FACTORIAL HepG2 Assay for Farnesoid X Receptor (FXR) (AID 2282979).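 Further: hits raise reporter mRNA above DMSO so AC50 marks FXR activation.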 The note with it: HepG2 Attagene TRANS FXR-GAL4 reporter transcription. Put shortly: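 After 24 h chemical treatment of transfected HepG2 cells, GAL4-UAS reporter transcripts driven by an exogenous FXR-GAL4 fusion were measured by RT-PCR and capillary electrophoresis. Increases over DMSO were fitted.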

The target of assay [4] is Oxysterols receptor LXR-alpha (Homo sapiens) (UniProt Q13133). Briefly: ATG_LXRa_TRANS: Attagene TRANS-FACTORIAL HepG2 Assay for human Liver X Receptor alpha (LXRa) (AID 2282980). Particulars: HepG2 Attagene TRANS reporter, LXRa transactivation. The gist of the method:
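In this multiplexed TRANS system, compounds act on HepG2 cells carrying GAL4-UAS reporter units and a receptor-GAL4 fusion for 24 h. Induced reporter RNA is amplified, fluorescently labelled and sized by capillary electrophoresis, with DMSO as baseline.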

The target of assay [5] is Hepatocyte nuclear factor 4-alpha (Homo sapiens) (UniProt P41235). Description: ATG_HNF4a_TRANS: Attagene TRANS-FACTORIAL HepG2 Assay for human Hepatocyte Nuclear Factor 4 alpha (HNF4a) (AID 2282982). Particulars: HepG2 HNF4a transactivation reporter, mRNA readout. Put shortly: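 HepG2 cells transiently transfected with multiplexed GAL4-UAS reporter units responsive to chimeric NR-GAL4 proteins; compound exposure 24 h. Reporter mRNA quantified by RT-PCR, 6-FAM labelling, HpaI digestion and capillary electrophoresis; gain of signal versus DMSO baseline.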
Chain of Hepatocyte nuclear factor 4-alpha (Homo sapiens) (P41235 whole entry, looked up, the tested form may be a part): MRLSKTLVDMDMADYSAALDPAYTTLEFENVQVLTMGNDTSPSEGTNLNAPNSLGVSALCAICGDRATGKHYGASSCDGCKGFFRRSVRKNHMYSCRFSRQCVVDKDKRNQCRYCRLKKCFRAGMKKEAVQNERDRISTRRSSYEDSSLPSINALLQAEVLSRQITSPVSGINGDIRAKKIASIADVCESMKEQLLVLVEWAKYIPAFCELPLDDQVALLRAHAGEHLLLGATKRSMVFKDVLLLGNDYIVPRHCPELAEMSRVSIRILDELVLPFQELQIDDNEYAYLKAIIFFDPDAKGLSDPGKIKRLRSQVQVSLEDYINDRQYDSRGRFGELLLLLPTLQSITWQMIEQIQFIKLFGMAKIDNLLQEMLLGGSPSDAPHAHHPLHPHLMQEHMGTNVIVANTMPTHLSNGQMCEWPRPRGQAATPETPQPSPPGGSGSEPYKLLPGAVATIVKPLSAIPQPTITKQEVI

The nature of assay [6]: ATG_M_06_TRANS: Attagene TRANS-FACTORIAL HepG2 Assay for M06 Transcription Factor (Internal Marker) (AID 2282983).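 Further: reporter transcript level by RT-PCR then capillary electrophoresis fluorescence.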 The note with it: HepG2 Attagene TRANS M06 internal marker reporter. The gist of the method: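 Internal-marker background readout from a multiplexed TRANS reporter system in HepG2; 24 h dosing; mRNA induction quantified by RT-PCR plus capillary electrophoresis fluorescence; DMSO as negative control and baseline.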

Assay [7] in a line: ATG_M_32_TRANS: Attagene TRANS-FACTORIAL HepG2 Assay for M32 Transcription Factor (Internal Marker) (AID 2282984).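 Further: transcript level of a background control reporter unit measured by RT-PCR and capillary electrophoresis.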 Particulars: HepG2 Attagene TRANS M32 internal marker reporter. The gist of the method:
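HepG2 cells transiently transfected with multiple GAL4-UAS reporter transcription units, dosed for 24 hours; reporter mRNA quantified by RT-PCR, 6-FAM primer extension, HpaI digestion and capillary electrophoresis. Gain-of-signal fitted versus DMSO baseline; internal background-control marker.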

In assay [8] the target is Nuclear receptor subfamily 4 group A member 2 (Homo sapiens) (UniProt P43354). Briefly: ATG_NURR1_TRANS: Attagene TRANS-FACTORIAL HepG2 Assay for human Nuclear Receptor Related Protein 1 (NURR1) (AID 2282985). Particulars: HepG2 Attagene TRANS reporter, mRNA readout. Put shortly: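 HepG2 cells transiently transfected with GAL4-UAS reporter units and chimeric NR-Gal4 constructs; chemical exposure 24 h. Reporter mRNA quantified by RT-PCR, fluorescent labelling and capillary electrophoresis; gain of signal fitted relative to DMSO baseline.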
Chain of Nuclear receptor subfamily 4 group A member 2 (Homo sapiens) (P43354 whole entry, looked up, the tested form may be a part): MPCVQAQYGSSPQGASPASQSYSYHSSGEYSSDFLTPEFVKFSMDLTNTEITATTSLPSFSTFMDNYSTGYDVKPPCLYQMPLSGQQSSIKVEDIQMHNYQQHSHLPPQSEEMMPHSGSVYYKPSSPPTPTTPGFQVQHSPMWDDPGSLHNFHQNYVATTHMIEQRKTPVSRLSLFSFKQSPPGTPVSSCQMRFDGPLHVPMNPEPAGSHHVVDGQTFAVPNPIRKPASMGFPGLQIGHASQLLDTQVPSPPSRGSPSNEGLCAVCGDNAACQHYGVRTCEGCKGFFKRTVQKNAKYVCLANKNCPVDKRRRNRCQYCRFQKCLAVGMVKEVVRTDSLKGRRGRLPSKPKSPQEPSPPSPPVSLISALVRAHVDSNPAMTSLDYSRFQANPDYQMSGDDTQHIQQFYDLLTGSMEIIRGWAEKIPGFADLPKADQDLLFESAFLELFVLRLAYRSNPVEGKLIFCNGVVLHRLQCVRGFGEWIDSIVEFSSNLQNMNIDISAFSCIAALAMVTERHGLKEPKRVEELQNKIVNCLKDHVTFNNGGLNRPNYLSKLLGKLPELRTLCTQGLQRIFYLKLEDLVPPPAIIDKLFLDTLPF

Assay [9] addresses Estrogen-related receptor gamma (Homo sapiens) (UniProt P62508). Briefly: ATG_ERRg_TRANS: Attagene TRANS-FACTORIAL HepG2 Assay for human Estrogen-Related Receptor gamma (ERRg) (AID 2282977).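 Further: hits increase reporter signal over DMSO so potencies reflect activators.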 Particulars: HepG2 Attagene TRANS reporter, ERRg transactivation. The gist of the method:
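HepG2 cells transiently transfected with multiplexed GAL4-UAS reporter units and chimeric NR-Gal4 constructs were exposed to test chemicals for 24 h. Reporter mRNA was measured by RT-PCR, 6-FAM primer extension, HpaI digestion and capillary electrophoresis; gain-of-signal versus DMSO.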

The target of assay [10] is Oxysterols receptor LXR-beta (Homo sapiens) (UniProt P55055). Briefly: ATG_LXRb_TRANS: Attagene TRANS-FACTORIAL HepG2 Assay for human Liver X Receptor beta (LXRb) (AID 2282981). The note with it: HepG2 Attagene TRANS GAL4-LXRb reporter, mRNA. The gist of the method: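 HepG2 cells transiently transfected with multiple reporter transcription units carrying chimeric NR-Gal4 proteins acting on GAL4-UAS reporters; compound exposure 24 h. Reporter mRNA quantified by RT-PCR, 6-FAM labelling, HpaI digestion and capillary electrophoresis; gain of signal versus DMSO.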
Chain of Oxysterols receptor LXR-beta (Homo sapiens) (P55055 whole entry, looked up, the tested form may be a part): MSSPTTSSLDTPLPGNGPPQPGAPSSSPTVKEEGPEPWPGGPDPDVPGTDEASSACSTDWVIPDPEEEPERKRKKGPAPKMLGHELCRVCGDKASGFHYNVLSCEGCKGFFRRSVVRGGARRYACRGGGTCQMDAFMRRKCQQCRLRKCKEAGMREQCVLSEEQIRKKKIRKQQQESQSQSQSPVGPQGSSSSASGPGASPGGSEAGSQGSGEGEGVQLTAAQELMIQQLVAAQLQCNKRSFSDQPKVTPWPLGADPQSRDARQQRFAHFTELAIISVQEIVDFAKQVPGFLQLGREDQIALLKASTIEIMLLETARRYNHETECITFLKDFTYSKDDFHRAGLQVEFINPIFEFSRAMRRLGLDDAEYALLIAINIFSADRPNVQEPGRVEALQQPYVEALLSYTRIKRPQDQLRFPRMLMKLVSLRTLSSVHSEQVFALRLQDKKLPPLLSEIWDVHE

Chain of Bile acid receptor (Homo sapiens) (Q96RI1 whole entry, looked up, the tested form may be a part): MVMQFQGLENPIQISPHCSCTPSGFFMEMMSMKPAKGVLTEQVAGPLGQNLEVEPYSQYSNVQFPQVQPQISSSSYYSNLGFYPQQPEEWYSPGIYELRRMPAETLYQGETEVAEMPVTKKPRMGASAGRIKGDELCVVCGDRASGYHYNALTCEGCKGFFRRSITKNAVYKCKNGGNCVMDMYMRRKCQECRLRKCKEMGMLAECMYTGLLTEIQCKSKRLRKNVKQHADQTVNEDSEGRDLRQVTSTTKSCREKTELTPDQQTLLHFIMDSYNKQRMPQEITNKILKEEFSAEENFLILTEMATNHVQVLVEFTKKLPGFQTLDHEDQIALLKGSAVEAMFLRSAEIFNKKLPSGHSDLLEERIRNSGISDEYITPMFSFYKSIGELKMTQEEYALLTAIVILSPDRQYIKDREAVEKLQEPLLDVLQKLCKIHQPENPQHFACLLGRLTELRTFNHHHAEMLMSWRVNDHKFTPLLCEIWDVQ
Chain of Glucocorticoid receptor (Homo sapiens) (P04150 whole entry, looked up): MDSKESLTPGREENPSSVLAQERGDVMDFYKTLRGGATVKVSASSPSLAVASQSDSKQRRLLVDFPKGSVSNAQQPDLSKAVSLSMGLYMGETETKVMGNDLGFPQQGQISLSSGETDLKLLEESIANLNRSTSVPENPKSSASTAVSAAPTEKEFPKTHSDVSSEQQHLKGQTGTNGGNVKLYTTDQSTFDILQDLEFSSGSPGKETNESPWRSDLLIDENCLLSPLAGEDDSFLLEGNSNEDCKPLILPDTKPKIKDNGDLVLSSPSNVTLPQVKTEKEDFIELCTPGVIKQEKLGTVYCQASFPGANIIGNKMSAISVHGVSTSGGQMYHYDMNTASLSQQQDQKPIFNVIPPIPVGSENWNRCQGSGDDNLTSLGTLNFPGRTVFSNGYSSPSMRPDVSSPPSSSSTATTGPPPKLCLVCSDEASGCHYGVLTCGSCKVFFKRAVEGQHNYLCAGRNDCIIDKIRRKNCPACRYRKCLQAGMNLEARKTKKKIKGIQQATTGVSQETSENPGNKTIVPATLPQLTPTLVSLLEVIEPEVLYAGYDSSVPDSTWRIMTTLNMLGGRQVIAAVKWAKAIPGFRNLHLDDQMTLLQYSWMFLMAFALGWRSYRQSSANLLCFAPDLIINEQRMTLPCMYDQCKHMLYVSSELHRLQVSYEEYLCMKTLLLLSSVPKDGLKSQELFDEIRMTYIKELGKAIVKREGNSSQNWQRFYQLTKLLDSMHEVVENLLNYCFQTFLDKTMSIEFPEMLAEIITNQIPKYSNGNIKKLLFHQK
Chain of Estrogen-related receptor gamma (Homo sapiens) (P62508 whole entry, looked up, the tested form may be a part): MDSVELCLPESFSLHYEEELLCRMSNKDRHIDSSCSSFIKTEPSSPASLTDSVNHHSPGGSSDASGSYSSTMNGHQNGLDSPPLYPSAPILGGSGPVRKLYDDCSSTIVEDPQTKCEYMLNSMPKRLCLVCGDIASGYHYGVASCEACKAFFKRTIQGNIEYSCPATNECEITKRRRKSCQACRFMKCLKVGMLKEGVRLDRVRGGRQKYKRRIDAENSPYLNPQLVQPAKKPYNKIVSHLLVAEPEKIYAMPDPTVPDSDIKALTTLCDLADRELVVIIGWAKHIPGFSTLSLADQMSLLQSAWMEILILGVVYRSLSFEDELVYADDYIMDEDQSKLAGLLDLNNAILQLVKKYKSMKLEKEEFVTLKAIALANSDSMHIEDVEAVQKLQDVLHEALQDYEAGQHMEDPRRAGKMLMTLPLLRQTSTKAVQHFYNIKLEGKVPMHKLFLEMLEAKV
Chain of Oxysterols receptor LXR-alpha (Homo sapiens) (Q13133 whole entry, looked up, the tested form may be a part): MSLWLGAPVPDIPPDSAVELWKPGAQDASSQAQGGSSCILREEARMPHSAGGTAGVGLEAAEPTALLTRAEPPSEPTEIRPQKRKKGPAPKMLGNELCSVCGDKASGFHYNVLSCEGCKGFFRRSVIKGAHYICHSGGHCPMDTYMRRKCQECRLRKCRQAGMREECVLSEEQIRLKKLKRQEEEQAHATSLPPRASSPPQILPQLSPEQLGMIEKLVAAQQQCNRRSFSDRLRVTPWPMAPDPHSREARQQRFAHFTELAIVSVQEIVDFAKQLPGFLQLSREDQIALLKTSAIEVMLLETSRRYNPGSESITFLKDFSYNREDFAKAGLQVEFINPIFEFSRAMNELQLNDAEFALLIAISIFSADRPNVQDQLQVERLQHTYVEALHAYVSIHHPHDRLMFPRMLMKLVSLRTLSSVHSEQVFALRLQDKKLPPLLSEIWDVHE

Regarding `CCCCN(CCCC)N=O`, the molecule was classed as inactive in [1], in [2], in assay [3], in [4], in assay [5] and in [6].
Turning to `C=C(C)C(=O)OCC1CO1` (stereo not drawn), the result in [1], in assay [2], in [5], in assay [6], in [7] and in assay [8] was inactive.
As to `CC(Cc1ccc(OCC(=O)O)cc1)NCC(O)c1csc(C(F)(F)F)n1` (stereo not drawn), the call in assay [1], in assay [9], in assay [10] and in assay [8] was inactive.
In the case of `COCCOCCO`, the molecule was classed as inactive in [1], in [9], in [5] and in assay [6].
For `Cc1ccc(N)cc1N`, the molecule was called inactive in assay [1], in assay [9], in assay [2], in assay [3], in assay [6] and in [8].
`NC(=O)C(F)(F)C(F)(F)F`: the result in [1], in assay [9], in [3] and in assay [6] was inactive.
With `C=CC(=O)OCC(F)(F)C(F)F`, the outcome in assay [1], in assay [2], in assay [5], in [6], in [7] and in [8] was inactive.
With `CCC(C)(C)c1ccc(O)cc1`, the molecule was classed as inactive in assay [1], in assay [9], in assay [3], in [6] and in [8].
The AC50 is the concentration at which the activity in the assay is half-maximal. In the case of `O=P(Oc1ccccc1)(Oc1ccccc1)Oc1ccccc1`, the molecule was called inactive in assay [1], in assay [2], in assay [3], in [6] and in assay [7]. The AC50 in assay [8] was 47.9 µM (active).
In the case of `CCOP(=S)(S)OCC`, the molecule was classed as inactive in assay [1], in assay [3], in assay [4], in [10], in assay [6] and in [7]. In addition, the call in assay [8] was inactive.
For `CCOP(=S)(OCC)SCS(=O)(=O)CC`, the outcome in assay [1], in [2], in [3], in [4], in assay [10] and in [5] was inactive. Besides, the molecule was classed as inactive in assay [6] and in assay [7].
Regarding `CC(C)Nc1ccc(Nc2ccccc2)cc1`, the call in assay [1], in assay [9], in assay [2], in assay [3], in assay [4] and in assay [5] was inactive. Besides, in [8], the call was inactive.
Regarding `N#Cc1ccc(O)cc1`, the molecule was called inactive in assay [1], in assay [2], in assay [3], in assay [5], in assay [6] and in assay [7]. For the same molecule, the result in [8] was inactive.
Regarding `Cc1ccc(O)cc1C`, the result in assay [1] was inactive.
Regarding `O=C(O)C(F)(F)OC(F)(F)C(F)(F)OC(F)(F)F`, the molecule was classed as inactive in assay [1], in [9], in [3], in [4], in [10] and in assay [5]. Besides, the outcome in assay [6] and in assay [7] was inactive.
Consider `COC(=O)C(F)(F)C(F)(F)OC(F)(C(F)(F)F)C(F)(F)OC(F)=C(F)F` (stereo not drawn), for which the result in assay [1], in [9], in assay [2], in assay [3], in assay [4] and in assay [10] was inactive. In addition, the result in [5], in [6], in assay [7] and in [8] was inactive.
Take `ClC(Cl)c1ccccc1`: the molecule was called inactive in assay [1], in assay [9], in assay [2], in [4], in assay [10] and in assay [7].
In the case of `N#Cc1c(-c2ccc(Cl)cc2)[nH]c(C(F)(F)F)c1Br`, the result in assay [1], in assay [9], in assay [3], in assay [5] and in assay [8] was inactive.
For `OCC(F)(F)OC(F)(F)C(F)(F)OC(F)(F)C(F)(F)OC(F)(F)F`, the molecule was classed as inactive in assay [1], in [9], in [2], in assay [3], in assay [4] and in [10]. For the same molecule, the result in [5], in assay [6], in assay [7] and in assay [8] was inactive.
For the molecule `CCNc1nc(Cl)nc(NC(C)(C)C)n1`, the molecule was called inactive in [1], in assay [2], in assay [3], in assay [5], in assay [6] and in [7].
For the molecule `Nc1ccc2ccccc2c1`, the molecule was called inactive in [1], in assay [9], in assay [10], in [6] and in assay [7].
Turning to `Nc1ccc([N+](=O)[O-])cc1Cl`, the molecule was called inactive in assay [1], in assay [2], in assay [3], in assay [4], in [10] and in assay [5]. For the same molecule, the call in assay [7] was inactive.
Consider `Oc1ccccc1Br`, for which the molecule was called inactive in assay [1], in [2], in assay [3], in assay [5] and in assay [6].
Regarding `CCCCOCC1CO1` (stereo not drawn), the result in assay [1], in assay [9], in assay [5] and in assay [8] was inactive.
